What all share (experiment): DAPPL (digital affinity profiling via proximity ligation, sequencing); 10 mM Tris-HCl pH 7.5, 50 mM NaCl, 1 mM DTT, 4% glycerol, room temperature, 30 min; GST-TFs on glutathione beads, 16-mer random dsDNA library, 0.1% formaldehyde crosslink after washing; high values mean tight binding
Settings in all cases: protein: recombinant; tags: N-terminal GST; dsDNA, one strand shown

One experiment addresses T1, ERF (Homo sapiens, UniProt P50548 1-548).
T1 sequence: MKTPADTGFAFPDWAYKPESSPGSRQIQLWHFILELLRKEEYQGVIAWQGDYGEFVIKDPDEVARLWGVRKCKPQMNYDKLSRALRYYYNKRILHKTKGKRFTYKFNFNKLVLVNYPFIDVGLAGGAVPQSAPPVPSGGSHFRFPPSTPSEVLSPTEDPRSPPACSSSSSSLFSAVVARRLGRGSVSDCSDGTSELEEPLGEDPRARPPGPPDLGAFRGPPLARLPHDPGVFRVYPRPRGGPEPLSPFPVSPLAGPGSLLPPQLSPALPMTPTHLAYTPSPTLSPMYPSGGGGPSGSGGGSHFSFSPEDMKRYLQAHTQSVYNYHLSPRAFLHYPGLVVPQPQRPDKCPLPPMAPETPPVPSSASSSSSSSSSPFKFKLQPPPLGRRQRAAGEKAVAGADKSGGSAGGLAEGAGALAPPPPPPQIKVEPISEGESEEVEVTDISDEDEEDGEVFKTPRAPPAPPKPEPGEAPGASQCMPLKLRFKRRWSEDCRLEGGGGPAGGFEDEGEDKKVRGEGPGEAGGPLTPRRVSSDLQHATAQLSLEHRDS
In a few lines: (§1)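 Binding signal is given per hexamer as its read frequency for a factor divided by its frequency in the tag-only sample. GST-fused human transcription factors were expressed in yeast, captured on glutathione beads, barcoded with DNA and pooled with that sample, then incubated with 200 nmole of a 16-mer random double-stranded DNA library in Tris/NaCl/DTT/glycerol buffer for 30 min at room temperature. The pools were then washed, crosslinked, proximity-ligated, amplified by PCR and sequenced on an Illumina NextSeq500.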

For another experiment, the target named is T2, ETV3L (Homo sapiens, UniProt Q6ZN32 1-361).
T2 sequence: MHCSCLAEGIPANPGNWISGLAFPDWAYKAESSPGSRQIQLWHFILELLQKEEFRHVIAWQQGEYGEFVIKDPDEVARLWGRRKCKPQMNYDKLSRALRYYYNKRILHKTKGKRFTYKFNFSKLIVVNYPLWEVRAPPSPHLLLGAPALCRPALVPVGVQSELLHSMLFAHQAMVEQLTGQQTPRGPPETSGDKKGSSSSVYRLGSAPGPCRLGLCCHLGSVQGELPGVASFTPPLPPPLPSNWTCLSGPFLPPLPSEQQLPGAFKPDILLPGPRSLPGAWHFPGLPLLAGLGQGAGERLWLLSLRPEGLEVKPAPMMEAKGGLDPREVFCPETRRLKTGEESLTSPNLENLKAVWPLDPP
A digest of the protocol:
as §1

A further experiment addresses T3, ETS2 (Homo sapiens, UniProt P15036 1-469).
T3 sequence: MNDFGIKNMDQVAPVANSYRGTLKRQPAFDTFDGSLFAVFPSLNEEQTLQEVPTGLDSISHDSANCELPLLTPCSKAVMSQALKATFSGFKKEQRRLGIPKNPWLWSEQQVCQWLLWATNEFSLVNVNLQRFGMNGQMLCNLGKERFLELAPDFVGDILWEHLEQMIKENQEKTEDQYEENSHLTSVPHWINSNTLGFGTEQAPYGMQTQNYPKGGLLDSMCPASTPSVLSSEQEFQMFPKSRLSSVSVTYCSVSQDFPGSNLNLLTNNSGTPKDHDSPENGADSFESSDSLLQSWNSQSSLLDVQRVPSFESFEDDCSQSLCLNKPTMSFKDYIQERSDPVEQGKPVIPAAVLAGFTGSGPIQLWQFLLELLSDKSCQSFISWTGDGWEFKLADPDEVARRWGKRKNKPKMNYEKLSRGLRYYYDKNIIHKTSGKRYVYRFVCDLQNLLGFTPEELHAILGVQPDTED
In a few lines:
as §1

In a further experiment the target is T4, SPDEF (Homo sapiens, UniProt O95238 1-335).
T4 sequence: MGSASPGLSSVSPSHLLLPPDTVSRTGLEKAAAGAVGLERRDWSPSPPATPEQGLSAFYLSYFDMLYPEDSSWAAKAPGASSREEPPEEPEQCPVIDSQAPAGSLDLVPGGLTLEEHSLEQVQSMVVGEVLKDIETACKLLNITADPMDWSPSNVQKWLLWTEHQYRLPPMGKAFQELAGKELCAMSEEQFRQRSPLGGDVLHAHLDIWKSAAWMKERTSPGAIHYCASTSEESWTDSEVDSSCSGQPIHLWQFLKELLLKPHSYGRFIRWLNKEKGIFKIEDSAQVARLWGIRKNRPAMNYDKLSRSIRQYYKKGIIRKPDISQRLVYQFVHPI
In a few lines:
as §1

A further experiment concerns the target T5, ETV7 (Homo sapiens, UniProt Q9Y603 1-341).
T5 sequence: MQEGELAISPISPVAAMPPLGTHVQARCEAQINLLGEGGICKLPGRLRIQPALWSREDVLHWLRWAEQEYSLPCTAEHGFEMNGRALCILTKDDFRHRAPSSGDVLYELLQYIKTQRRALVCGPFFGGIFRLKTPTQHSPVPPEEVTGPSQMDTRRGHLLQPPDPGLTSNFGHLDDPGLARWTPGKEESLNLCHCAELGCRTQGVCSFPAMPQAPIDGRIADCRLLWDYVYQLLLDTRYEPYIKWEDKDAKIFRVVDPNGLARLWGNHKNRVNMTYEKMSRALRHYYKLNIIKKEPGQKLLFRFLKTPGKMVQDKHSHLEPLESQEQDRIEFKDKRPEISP
In a few lines: as §1

In a further experiment the target is T6, ELF5 (Homo sapiens, UniProt Q9UKW6-2 1-255).
T6 sequence: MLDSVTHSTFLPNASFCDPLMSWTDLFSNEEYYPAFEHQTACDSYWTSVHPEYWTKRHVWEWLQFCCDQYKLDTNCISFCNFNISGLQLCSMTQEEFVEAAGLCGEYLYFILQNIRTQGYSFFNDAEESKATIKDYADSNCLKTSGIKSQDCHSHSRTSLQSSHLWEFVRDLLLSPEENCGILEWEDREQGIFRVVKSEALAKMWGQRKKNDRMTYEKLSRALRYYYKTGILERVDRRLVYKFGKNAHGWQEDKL
A digest of the protocol: as §1

A further experiment deals with T7, ETV3 (Homo sapiens, UniProt P41162-2 1-143).
T7 sequence: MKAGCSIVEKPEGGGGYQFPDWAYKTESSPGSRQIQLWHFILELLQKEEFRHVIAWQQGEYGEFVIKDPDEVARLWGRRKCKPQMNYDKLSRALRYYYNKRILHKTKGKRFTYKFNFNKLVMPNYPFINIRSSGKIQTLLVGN
A digest of the protocol: as §1

Another experiment has as its target ETV6 (Homo sapiens, UniProt P41212 1-452). In a few lines: as §1

Chain of ETV6 (P41212 whole entry): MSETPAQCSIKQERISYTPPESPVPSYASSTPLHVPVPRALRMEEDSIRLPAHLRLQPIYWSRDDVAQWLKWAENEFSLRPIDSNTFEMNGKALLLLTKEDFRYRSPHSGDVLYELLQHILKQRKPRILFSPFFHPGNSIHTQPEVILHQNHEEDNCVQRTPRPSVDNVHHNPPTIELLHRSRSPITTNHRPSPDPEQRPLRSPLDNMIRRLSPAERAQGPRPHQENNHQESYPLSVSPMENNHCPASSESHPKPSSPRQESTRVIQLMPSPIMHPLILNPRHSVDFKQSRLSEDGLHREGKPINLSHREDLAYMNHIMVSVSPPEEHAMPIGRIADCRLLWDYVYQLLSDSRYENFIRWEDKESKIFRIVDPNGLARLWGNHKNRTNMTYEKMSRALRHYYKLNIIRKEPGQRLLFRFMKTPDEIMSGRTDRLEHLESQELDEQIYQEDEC

ATTATG: the binding signal with ERF is 1.11 fold enrichment (6-mer frequency, TF over GST control); in the experiment with ETV3L, 1.27 fold enrichment (6-mer frequency, TF over GST control); with ETS2, 1.14 fold enrichment (6-mer frequency, TF over GST control); with SPDEF it was 1.19 fold enrichment (6-mer frequency, TF over GST control); with ETV7 it was 1.32 fold enrichment (6-mer frequency, TF over GST control); in the experiment with ELF5, 1.14 fold enrichment (6-mer frequency, TF over GST control). Also, the binding signal with ETV3 is 1.2 fold enrichment (6-mer frequency, TF over GST control); in the experiment with ETV6 it was 1.33 fold enrichment (6-mer frequency, TF over GST control).

For the sequence TCCATT, the binding signal with ERF was 1.23 fold enrichment (6-mer frequency, TF over GST control); in the experiment with ETV3L it was 1.22 fold enrichment (6-mer frequency, TF over GST control); with ETS2, 1.28 fold enrichment (6-mer frequency, TF over GST control); with SPDEF it was 1.2 fold enrichment (6-mer frequency, TF over GST control); with ETV7, 1.26 fold enrichment (6-mer frequency, TF over GST control); with ELF5 it was 1.2 fold enrichment (6-mer frequency, TF over GST control). Besides, the binding signal in the experiment with ETV3 is 1.37 fold enrichment (6-mer frequency, TF over GST control); in the experiment with ETV6 it was 1.29 fold enrichment (6-mer frequency, TF over GST control).

With GCATTT, the binding signal in the experiment with ERF is 1.31 fold enrichment (6-mer frequency, TF over GST control); with ETV3L, 1.35 fold enrichment (6-mer frequency, TF over GST control); with ETS2, 1.34 fold enrichment (6-mer frequency, TF over GST control); with SPDEF, 1.36 fold enrichment (6-mer frequency, TF over GST control); with ETV7 it was 1.31 fold enrichment (6-mer frequency, TF over GST control); with ELF5, 1.4 fold enrichment (6-mer frequency, TF over GST control). Further, the binding signal in the experiment with ETV3 is 1.36 fold enrichment (6-mer frequency, TF over GST control); with ETV6 it was 1.39 fold enrichment (6-mer frequency, TF over GST control).

Regarding TCCCGG, the binding signal with ERF was 1.77 fold enrichment (6-mer frequency, TF over GST control); with ETV3L it was 2.2 fold enrichment (6-mer frequency, TF over GST control); in the experiment with ETS2, 2.34 fold enrichment (6-mer frequency, TF over GST control); with SPDEF, 2.76 fold enrichment (6-mer frequency, TF over GST control); in the experiment with ETV7, 1.92 fold enrichment (6-mer frequency, TF over GST control); with ELF5, 3.07 fold enrichment (6-mer frequency, TF over GST control). Besides, the binding signal in the experiment with ETV3 was 2.44 fold enrichment (6-mer frequency, TF over GST control); with ETV6 it was 2.46 fold enrichment (6-mer frequency, TF over GST control).

Turning to TTTCAG, the binding signal in the experiment with ERF was 1.38 fold enrichment (6-mer frequency, TF over GST control); with ETV3L, 1.31 fold enrichment (6-mer frequency, TF over GST control); with ETS2 it was 1.27 fold enrichment (6-mer frequency, TF over GST control); with SPDEF, 1.37 fold enrichment (6-mer frequency, TF over GST control); in the experiment with ETV7, 1.13 fold enrichment (6-mer frequency, TF over GST control); with ELF5 it was 1.28 fold enrichment (6-mer frequency, TF over GST control). Besides, the binding signal with ETV3 is 1.27 fold enrichment (6-mer frequency, TF over GST control); in the experiment with ETV6, 1.31 fold enrichment (6-mer frequency, TF over GST control).

Regarding TATGAT, the binding signal with ERF is 1.22 fold enrichment (6-mer frequency, TF over GST control); with ETV3L, 1.18 fold enrichment (6-mer frequency, TF over GST control); in the experiment with ETS2, 1.17 fold enrichment (6-mer frequency, TF over GST control); with SPDEF it was 1.23 fold enrichment (6-mer frequency, TF over GST control); with ETV7, 1.25 fold enrichment (6-mer frequency, TF over GST control); with ELF5, 1.26 fold enrichment (6-mer frequency, TF over GST control). The binding signal is 1.26 fold enrichment (6-mer frequency, TF over GST control) in the experiment with ETV3 and 1.17 fold enrichment (6-mer frequency, TF over GST control) in the experiment with ETV6.

In the case of ACGAAT, the binding signal with ERF is 1.17 fold enrichment (6-mer frequency, TF over GST control); with ETV3L, 1.15 fold enrichment (6-mer frequency, TF over GST control); with ETS2 it was 1.1 fold enrichment (6-mer frequency, TF over GST control); with SPDEF, 1.13 fold enrichment (6-mer frequency, TF over GST control); with ETV7, 1.23 fold enrichment (6-mer frequency, TF over GST control); with ELF5, 1.11 fold enrichment (6-mer frequency, TF over GST control). Moreover, the binding signal in the experiment with ETV3 was 1.11 fold enrichment (6-mer frequency, TF over GST control); with ETV6 it was 1.11 fold enrichment (6-mer frequency, TF over GST control).

The record behind these values is publication PMC7862700, “An all-to-all approach to the identification of sequence-specific readers for epigenetic DNA modifications on cytosine”.
